According to the supplement of paper PMC3414501:
Structures can show the parent of a compound that is named as a salt.

System: S. cerevisiae BY4741 (wild-type), vegetative growth in YPD
Assay: growth sensitivity score (doubling time z-score vs DMSO controls); higher = slower growth, strongly negative scores also mark growth inhibition (complete suppression), active = hit call of the paper; in the data active = 2 or more and inactive = the rest
In short: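 Saccharomyces cerevisiae strains BY4741 and AD1-9 were seeded in rich medium in microtiter plates at an OD600 of 0.065. Compounds were added at a 1:100 dilution of DMSO stock. Optical density was read every 15 min for 24 hours on a Tecan GENios reader. Average doubling time was the time taken to reach a set generation point divided by generation number, and the growth sensitivity score was (compound mean − DMSO-control mean)/DMSO-control SD, using eight DMSO controls per experiment.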

Growth sensitivity score, inactive:
C/C=C1\[C@H]2C=C(C)C[C@]1(N)c1ccc(=O)[nH]c1C2 [Huperzine a] (stock concentration (mM, diluted 1:100): 10) -1.79
CC(C)Oc1ccc2c(=O)c(-c3ccccc3)coc2c1 [Ipriflavone] (stock concentration (mM, diluted 1:100): 10) -0.15
CCOC(=O)c1ncn2c1CN(C)C(=O)c1cc(F)ccc1-2 [Flumazenil] (stock concentration (mM, diluted 1:100): 10) 1.4
CC(CCCCC(=O)Nc1ccc(C(F)(F)F)cc1)NCCc1cnc[nH]1 (stereo not drawn) (stock concentration (mM, diluted 1:100): 10) -0.06
COc1cc(C[C@@H](CO)[C@H](CO)Cc2ccc(O)c(OC)c2)ccc1O [Secoisolariciresinol] (stock concentration (mM, diluted 1:100): 10) -0.92
CN1CCN2c3ncccc3Cc3ccccc3C2C1 (stereo not drawn) [Mirtazapine] (stock concentration (mM, diluted 1:100): 10) -0.03
COc1ccc(C(=O)NCc2ccc(OCCN(C)C)cc2)cc1OC [Itopride hydrochloride] (stock concentration (mM, diluted 1:100): 8.2) -0.67
CC(C)[C@H]1CC[C@H](C(=O)N[C@H](Cc2ccccc2)C(=O)O)CC1 [Nateglinide] (stock concentration (mM, diluted 1:100): 10) -0.35
